Giardia FBPA inh: qHTS Assay for Inhibitors of Fructose-1,6-bisphosphate Aldolase from Giardia Lamblia. 290,000 compounds, 0.71% hits. Potency, µM (doses to about 59.6 µM), actives largely listed as inhibitors. purified Giardia FBPA. A8B2U2; further: nearly all actives have a fitted effect of over 55% in size
Target sequence (A8B2U2 whole entry, looked up): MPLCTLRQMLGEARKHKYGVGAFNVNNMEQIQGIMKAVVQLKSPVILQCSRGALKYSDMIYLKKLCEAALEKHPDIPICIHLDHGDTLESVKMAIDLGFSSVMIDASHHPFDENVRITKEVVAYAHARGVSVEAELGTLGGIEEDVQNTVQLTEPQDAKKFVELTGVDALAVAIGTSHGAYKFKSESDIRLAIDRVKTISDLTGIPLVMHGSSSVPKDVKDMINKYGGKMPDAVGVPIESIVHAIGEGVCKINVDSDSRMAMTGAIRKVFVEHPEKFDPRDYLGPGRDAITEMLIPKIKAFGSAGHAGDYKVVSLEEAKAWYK
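40 nM FBPA preincubated 10 min at RT with compound (up to 57.5 uM final), then substrate plus GAPDH/TPI/NAD/arsenate coupling and diaphorase/resazurin added. Fluorescence read after 20 min at RT, 525/598 nm.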
Pf growth 96h: Primary qHTS for delayed death inhibitors of the malarial parasite plastid, 96 hour incubation; Potency, µM (titrated, usually from 28.7 µM), actives largely listed as inhibitors; 320,000 compounds, 6.9% hits; P. falciparum luciferase reporter growth, 96 h; AID 504834, 2011
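Infected RBCs, 2% Hct / 0.05% parasitemia final; luciferase-reporter P. falciparum; cpd 96 h, 37 C, 5% CO2; luciferase detection reagent; luminescence.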
Shiga toxin inh: A qHTS for Small Molecule Inhibitors of Shiga Toxin. 290,000 compounds, 9.2% hits. inhibition, % at 38.7 µM. Vero cells, Shiga toxin protein synthesis inhibition reporter; in the data active means inhibition mostly above about 28%, no sharp cut-off; inactive means mostly below about 43%
Pf growth 48h: Primary qHTS for delayed death inhibitors of the malarial parasite plastid, 48 hour incubation; P. falciparum luciferase growth in erythrocytes, 48 h; Potency, µM (top dose mostly 28.7 µM), usual class: inhibitors; 310,000 compounds, 5.9% hits; AID 504832, 2011
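Firefly luciferase activity from engineered P. falciparum reports growth; inhibitors lower the luminescent signal. Cultures contained 2% hematocrit erythrocytes at 0.1% final parasitemia.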
Cycloheximide cs: Cycloheximide Counterscreen for Small Molecule Inhibitors of Shiga Toxin | max response, % | cell reporter, cycloheximide protein synthesis inhibition counterscreen | AID 2314, 2010 | 300,000 compounds, 12% hits; in the data active means max response mostly above about 13%, no sharp cut-off; inactive means mostly below about 14%; further: read at 38.3 µM for the half of the compounds with a filed dose
NS1 inh: qHTS Assay for Inhibitors of Influenza NS1 Protein Function; Potency, µM (top dose mostly 46.1 µM); AID 2326, 2010; 270,000 compounds, 0.4% hits; calls by dose curve; further: actives are rising curves; nearly all actives have a fitted effect of over 50% in size
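OD600 was taken as the measure of yeast growth restored by compound in an NS1-expressing S. cerevisiae strain. Cells had been washed out of glucose medium and diluted 1:100 into galactose -URA medium, pH 6.0.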
A number is an active result; i = inactive; ? = inconclusive; nt = no result shown. In the library only some 21% were active in any assay of this set; here they are far more common. Unless noted, the call rests on the fitted dose curve; in most records, active means well fitted curve in the direction sought with a large enough effect; inconclusive means small, poorly fitted or top-dose-only effect, or another doubt; inactive means no such curve, though single readings can be large; an effect the other way counts as inactive or inconclusive.

SMILES	Giardia FBPA inh	Pf growth 96h	Shiga toxin inh	Pf growth 48h	Cycloheximide cs	NS1 inh
COc1ccc(S(=O)(=O)NCc2cccnc2)cc1C(=O)Nc1ccccc1	i	10µM	i	i	i	i
COc1ccccc1NC(=O)C(C)OC(=O)CC1CCCCC1 (centres undefined)	nt	?	nt	13.1µM	nt	nt
COC(=O)C(Cc1ccccc1)NC(=O)c1cc(S(=O)(=O)N(C)C)ccc1Cl (centres undefined)	i	i	i	i	i	i
CC(C)Sc1nc(NCc2ccco2)c2c3c(sc2n1)COC(C)(C)C3	i	?	91.6	?	21.4	i
O[C@H]1COC2C1OC[C@@H]2O (some centres undefined)	i	i	i	i	i	i
O=c1c2ccccc2nnn1COc1ccc(Cl)cc1Br	i	i	i	i	29	nt
Cc1cc2c(cc1S(=O)(=O)CCC(=O)N(C)Cc1ccccc1)OCC(=O)N2	i	i	i	i	i	i
C/C(=N\NC(=O)C1CC1)c1ccc(OC(F)F)cc1	i	?	51	?	i	i
O=C(Nc1ccc(Cl)cc1)Nc1ccccc1CC[N+](=O)[O-]	i	?	41	12µM	i	nt
CCn1cc(SCC(=O)N2CCc3ccccc32)c2ccccc21	?	i	54	i	27	i
Cc1cc(C)c(NC(=O)c2ccc(CN3CCc4ccccc4C3)cc2)c(C)c1	i	7.38µM	i	nt	i	i
Cc1sc2ncnc(SCC(=O)NC3CC3)c2c1C	i	i	i	nt	i	i
CCn1cc(C(=O)Nc2ccc(F)c(F)c2)cn1	i	i	60	i	11	i
Cc1c(Cl)cccc1NC(=O)CSc1sc2c(O)cc(=O)[nH]c2c1C#N	i	i	i	i	i	i
N#CCNC(=O)C1CC(=O)N(CCc2ccc(F)cc2)C1 (centres undefined)	i	?	nt	i	i	i
Nn1c(SCc2ccccc2F)nnc1-c1ccccn1	i	i	135	i	33	i
COc1ccc(C(=O)Nc2cccc(C(=O)NCc3ccco3)c2)cc1	i	i	i	i	12	i
Cc1ccc(-c2nc(NCC3CCCO3)sc2C)cc1 (centres undefined)	i	?	69	?	32	nt
COC(=O)[C@@]1(Cc2ccc(F)cc2)[C@H]2c3cc(C(=O)N(C)C)n(CCN4CCOCC4)c3C[C@H]2CN1C(=O)c1ccccc1	i	nt	nt	nt	nt	nt
COC(=O)c1c(NC(=O)c2nc3ccccc3s2)sc2c1CCN(C(C)=O)C2	i	10µM	i	nt	i	i
CCCCCn1c(CN2CCN(C(=O)c3ccco3)CC2)nc2c1c(=O)n(C)c(=O)n2C	i	?	i	9.3µM	i	i
Cn1nc(-c2ccccc2)c(CSc2ccccc2)c1Cl	i	9.3µM	i	nt	i	i
CCOCCCNC(=O)C1CC(=O)N(C2CCCC2)C1 (centres undefined)	i	11.7µM	i	i	i	i
Cc1ccc(OCc2cc(C(=O)N3CCCCCCC3)no2)cc1C	nt	1.7µM	38	i	20	i
Cn1c(-c2cccc([N+](=O)[O-])c2)cnc1NCc1cccc([N+](=O)[O-])c1	?	i	i	i	i	i
SMILES	Giardia FBPA inh	Pf growth 96h	Shiga toxin inh	Pf growth 48h	Cycloheximide cs	NS1 inh
CN(c1ccc(C(=O)N2CCN(c3ccccc3F)CC2)cc1)S(=O)(=O)c1ccccc1	i	i	i	i	i	i
C=CCC(C)(Nc1ccccc1)C(=O)OCC (centres undefined)	i	nt	nt	nt	nt	nt
Cc1cc(C)nc(SCc2nnc(SCC(=O)Nc3nc(-c4ccccc4)cs3)n2C)n1	i	i	i	?	i	i
CC(C)CN1C(=O)C(=O)N(CC(=O)c2ccc[nH]2)C1=O	nt	i	nt	i	nt	nt
Cc1ccc(C(=O)SC2=NCCS2)cc1	i	9.28µM	i	i	i	i
N#Cc1c(-c2ccccc2)nc(-c2cccnc2)[nH]c1=O	i	i	i	i	i	i
CS(=O)(=O)N(CC(=O)Nc1ccccc1C(=O)NCCc1ccccc1)c1ccc2c(c1)OCCO2	i	nt	i	?	35	i
NNC(=O)COc1ccc(C(F)(F)F)cc1	i	i	i	i	i	i
CN(CC(=O)Nc1cccc(F)c1)C(=O)CCc1nc2sc3c(c2c(=O)[nH]1)CCCC3	nt	i	nt	i	nt	nt
OC1CCN(c2c3c(nc4cc(-c5cccc(F)c5)nn24)CCCC3)CC1	i	i	i	9.3µM	33	i
CCN(CC(=O)Nc1cc(Cl)ccc1C)C(=O)c1ccc2c(=O)n3c(nc2c1)CCC3	nt	i	nt	?	nt	nt
O=C(CSc1nc(-c2ccco2)cc(C(F)(F)F)n1)NCCN1CCOCC1	i	?	i	i	i	i
COCCNc1ccnc(-c2ccccc2C)n1	i	nt	nt	nt	nt	nt
COc1ccc(NC(=O)c2cc3sccc3n2Cc2ccc(F)cc2)cc1OC	i	i	i	?	25	i
CN(C)Cc1ccc(CNC(=O)COc2ccc3ccccc3c2)cc1	i	i	i	i	i	i
CCN(CC)C(=O)c1[nH]cnc1C(=O)NCC(=O)OC(C)(C)C	?	?	i	i	i	i
CCC(Cc1c(I)cc(I)c(N)c1I)C(=O)O (centres undefined)	i	i	nt	i	nt	nt
COc1ccc(C(=O)NCc2ccc3c(c2)cc(C)n3C)cc1OC	i	?	i	?	i	nt
COc1cc(C(=O)O/N=C(\N)c2ccc([N+](=O)[O-])cc2)cc(OC)c1OC	i	i	i	?	i	i
CC1CCN(C2=NC(=O)/C(=C/c3cn(-c4ccccc4)nc3-c3cccc(S(=O)(=O)N(C)C)c3)S2)CC1	i	?	i	7.4µM	i	i
CCN(CC)CCC#CC(O)(c1ccccc1)c1ccccc1	i	9.28µM	i	i	i	i
O=C(CCc1nc2ccccc2s1)Nc1ccccc1	i	i	i	i	11	i
Cc1ccc(C)c(NC(=O)C(Sc2ncnc3ccccc23)c2ccccc2)c1 (centres undefined)	i	i	i	i	i	i
CCCC(=O)Nc1nnc(/C=C/c2ccccc2)s1	i	?	40	i	26	i
CCCc1nn(C)c(C(=O)Nc2cccc(Cl)c2)c1Cl	i	i	66	i	50	i
N#Cc1ccc(/C=C/C(=O)c2ccccc2)cc1	i	i	47	i	20	i
COc1ccc(S(=O)(=O)N2CCOCC2)cc1NC(=O)CSc1nnc(C2CC2)n1N	i	i	i	i	i	nt
CCN1CCc2c(sc(NC(=O)Cc3ccccc3)c2C(N)=O)C1	?	?	i	i	i	i
C=CC[n+]1c(-c2ccccc2)csc1NC(C)(C)C	i	14.7µM	i	10.4µM	i	nt
CN(C(=S)Nc1ccccc1F)C1(c2ccccc2Cl)CCCCC1=O (centres undefined)	i	?	i	10.4µM	i	i

Assay outcomes (PubChem BioAssay)
